Test results: PubChem BioAssay (EPA / NIEHS)
Active and inactive are the calls of the source. How the source made its calls: active means hit-call score of the fitted dose curve at least 0.9, where 1 is the maximum; inactive means score below 0.9.

Target: X-box-binding protein 1 (Homo sapiens) (UniProt P17861)
Test: ATG_Xbp1_CIS: Attagene CIS-FACTORIAL HepG2 Assay for human X-box Binding Protein 1 (XBP1) (AID 2282972)
Settings: HepG2 XBP1 cis-element reporter, Attagene multiplex; actives raise or lower the signal
Description: ATG_CIS is a cell-based, multiplexed-readout assay that uses HepG2, a human liver cell line, with measurements taken at 24 hours after chemical dosing in a 24-well plate.ATG_Xbp1_CIS is one of 52 assay component(s) measured or calculated from the ATG_CIS assay. It is designed to make measurements of mRNA induction, a form of inducible reporter, as detected with fluorescence intensity signals by Reverse transcription polymerase chain reaction (RT-PCR) and Capillary electrophoresis technology.Data from the assay component ATG_Xbp1_CIS was analyzed into 1 assay endpoint. This assay endpoint, ATG_Xbp1_CIS, was analyzed with bidirectional fitting relative to DMSO as the negative control and baseline of activity. Using a type of inducible reporter, measures of mRNA for gain or loss-of-signal activity can be used to understand the reporter gene at the transcription factor-level as they relate to the gene XBP1. Furthermore, this assay endpoint can be referred to as a primary readout, because this assay has produced multiple assay endpoints where this one serves a reporter gene function. To generalize the intended target to other relatable targets, this assay endpoint is annotated to the dna binding intended target family, where the subfamily is basic leucine zipper.
Human liver HepG2 cells are transiently transfected with multiple reporter transcription units (MRTUs) in 6-well plates using FuGene 6 reagent (Roche; 3 ml FuGene/1 mg DNA). The MRTU constructs are regulated by a cis-regulating element (promoter). […] A major difference between the CIS and TRANS system is that in CIS activities of endogenous TFs are measured, whereas the TRANS assay evaluates changes in activities of exogenous, chimeric NR-Gal4 proteins. […] At the end of 24 hour incubation, total RNA was isolated using TriZol reagent (Invitrogen). The isolated RNA is then reverse-transcribed using oligo(dT) primer and Mo-MLV reverse transcriptase (Invitrogen) with DNAse I (Ambion) treatment for 30 min. The one-tenth of the produced cDNA was amplified by PCR using Taq DNA polymerase (Invitrogen) and two reporter sequence-specific primers. The PCR products were fluorescently labeled by primer extension with 6-arboxyfluorescein (6-FAM) 5'-labeled reporter sequence-specific primer (2 min at 95 C, 20 s at 68 C and 10 min at 72 C) and these products were digested with 5U of HpaI (New England Biolabs) for 2h at 37 C. The fragments were purified using Qiaquick PCR columns (Qiagen), analyzed on an ABI 3130xL genetic analyzer (Applied Biosystems) with peak positions identified by using a set of X-rhodamine (ROX)-labeled MapMarker1000 molecular weight standards (BioVentures). The raw capillary electrophoresis data was processed using Attagraph software (Attagene).

Sequence of X-box-binding protein 1 (Homo sapiens) (P17861 whole entry, looked up): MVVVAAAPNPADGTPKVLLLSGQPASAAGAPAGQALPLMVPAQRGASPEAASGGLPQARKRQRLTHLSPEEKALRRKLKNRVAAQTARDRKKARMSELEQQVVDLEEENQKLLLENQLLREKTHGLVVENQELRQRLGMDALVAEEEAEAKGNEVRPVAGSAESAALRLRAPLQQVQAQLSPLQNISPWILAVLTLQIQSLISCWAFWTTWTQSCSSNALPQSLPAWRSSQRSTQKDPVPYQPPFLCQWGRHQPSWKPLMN

outcome, inactive:
COc1ccc(OC)c(N=Nc2c(O)ccc3ccccc23)c1
C=C(C)[C@H]1CC=C(C)C(=O)C1
CC1C2CC(CC2C2CCCC(O)C2)C1(C)C (stereo not given)
NCc1ccco1
CC1(C)O[C@@H]2[C@@H](CO[C@@]3(COS(N)(=O)=O)OC(C)(C)O[C@@H]23)O1
Clc1ccc(C(c2ccccc2Cl)C(Cl)Cl)cc1 (stereo not given)
CC(=O)c1c(C)c([N+](=O)[O-])c(C(C)(C)C)c([N+](=O)[O-])c1C
C=C(C)C1CC=C(C)C(=O)C1 (stereo not given)
C[Si]1(C)O[Si](C)(C)O[Si](C)(C)O1
COc1ccc(CCN2CCC(Nc3nc4ccccc4n3Cc3ccc(F)cc3)CC2)cc1
COC(C)(C)CCO
O=C(O)CNc1ccccc1
CN(C)c1ccncc1
C=C(C)CNCC
CCO/C=C1\N=C(c2ccccc2)OC1=O
CSCCC=O
CCCC(O)C(O)CO (stereo not given)
CCCSc1ccc2nc(NC(=O)OC)[nH]c2c1
CC1(C)O[C@@H]2C[C@H]3[C@@H]4CCC5=CC(=O)C=C[C@]5(C)[C@@]4(F)[C@@H](O)C[C@]3(C)[C@]2(C(=O)CO)O1
CC/C=C\CC/C=C/CO
CC(=O)CC(=O)Nc1ccc(C)cc1C
C1=CC2C3C=CC(C3)C2C1 (stereo not given)
Cc1c(Cl)cccc1[N+](=O)[O-]
CC(C)=CCCC(C)CC(=O)O (stereo not given)
CCCCCC(=O)CC
N#Cc1ccc(CC(=O)c2cccc(C(F)(F)F)c2)cc1
CC[N+](C)(CC)CC
O=[N+]([O-])c1cccc(Cl)c1
Clc1cc(Cl)c(-c2c(Cl)c(Cl)cc(Cl)c2Cl)cc1Cl
CCOCCOCCOCC
COc1cc(CCC(C)=O)ccc1O
CC1(C)COCN1
CCCC(C)=O
CCC(=O)OCCOc1ccccc1
COC(=O)c1ccc(C)cc1C1=NC(C)(C(C)C)C(=O)N1 (stereo not given) (tested in a mixture with another compound)
CC=Cc1ccc(OCC)c(O)c1
Cc1occc(=O)c1OC(=O)C(C)C
CC(C)(CO)[C@@H](O)C(=O)NCCC(=O)O
CC(C)NCC(O)COc1ccc(CC(N)=O)cc1 (stereo not given)
CCOC(=O)C1OC1c1ccccc1 (stereo not given)
